From ChEMBL document CHEMBL3433997, “St. Jude Leishmania screening dataset” (2016)

What was measured:
Type in all cases: functional
[1] = molecular target: Solute carrier family 2, facilitated glucose transporter member 1 (Homo sapiens) (UniProt P11166); test: ST_JUDE_LEISH: Cytotoxicity at 2uM final concentration against transgenic Leishmania Mexicana promastigotes LmGLUT1 that are glucose transport deficient and complemented with the human glucose transporter GLUT1. Activity is measured by DNA content using SYBR green in vitro
Chain of Solute carrier family 2, facilitated glucose transporter member 1 (Homo sapiens) (P11166 whole entry): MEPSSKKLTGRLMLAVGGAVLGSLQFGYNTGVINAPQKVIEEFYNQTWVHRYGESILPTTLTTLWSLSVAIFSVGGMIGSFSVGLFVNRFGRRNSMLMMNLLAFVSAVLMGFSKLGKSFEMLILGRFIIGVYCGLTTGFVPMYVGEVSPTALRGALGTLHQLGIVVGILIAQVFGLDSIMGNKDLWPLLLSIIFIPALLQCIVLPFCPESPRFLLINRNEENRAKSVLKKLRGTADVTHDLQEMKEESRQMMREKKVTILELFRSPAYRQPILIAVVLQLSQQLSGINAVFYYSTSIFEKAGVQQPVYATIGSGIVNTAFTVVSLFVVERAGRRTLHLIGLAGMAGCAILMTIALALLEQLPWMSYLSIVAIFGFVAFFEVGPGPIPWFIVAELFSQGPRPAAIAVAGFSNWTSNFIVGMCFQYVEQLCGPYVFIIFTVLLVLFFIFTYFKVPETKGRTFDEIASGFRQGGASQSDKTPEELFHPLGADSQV

[2] = molecular target: Hexose transporter 1 (Plasmodium falciparum) (UniProt O97467); test: ST_JUDE_LEISH: Cytotoxicity at 2uM final concentration against transgenic Leishmania Mexicana promastigotes LmPfHT that are glucose transport deficient and complemented with the Plasmodium falciparum hexose transporter. Activity is measured by DNA content using SYBR green in vitro
[3] = molecular target: Glucose transporter (Leishmania mexicana) (UniProt O61059); test: ST_JUDE_LEISH: Cytotoxicity at 2uM final concentration against transgenic Leishmania Mexicana promastigotes LmGT2 that are glucose transport deficient and complemented with the L. Mexicana glucose transporter 2. Activity is measured by DNA content using SYBR green in vitro

## O=c1cc(NCCCNCc2cc(Br)ccc2F)[nH]c2ccccc12
[1]
  inhibition: -1.01%
[2]
  inhibition: -0.63%
[3]
  inhibition: -6.76%

## COc1ccc2ncc(F)c(CCN3CC4CCCC4(CNCc4ccc5c(n4)NC(=O)CS5)C3)c2n1 (stereo unspecified)
[1]
  inhibition: 1.18%
[2]
  inhibition: 1.32%
[3]
  inhibition: 0.3%

## Clc1ccc(OCCC2CCN(CCCCCCCN3CCC(CCOc4ccc(Cl)c(Cl)c4)CC3)CC2)cc1Cl
[1]
  inhibition: 9.59%
[2]
  inhibition: 11.4%
[3]
  inhibition: 3.47%

## O=C(Nc1cccc(-c2nc3ccccc3[nH]2)c1)c1cccc(NC(=O)c2ccco2)c1
[1]
  inhibition: 2.33%
[2]
  inhibition: 2.09%
[3]
  inhibition: 0.63%

## CCc1cc([C@H]2O[C@@H](n3cnc4c(NCC(c5ccccc5)c5ccccc5)nc(NCCNc5ccccn5)nc43)[C@H](O)[C@@H]2O)on1
[1]
  inhibition: -1.61%
[2]
  inhibition: -0.53%
[3]
  inhibition: -2.53%

## CCc1ccc(CN2CCC(C(=O)Nc3ccc(-c4nc5ccccc5[nH]4)cc3)CC2)o1
[1]
  inhibition: 31.6%
[2]
  inhibition: 39.6%
[3]
  inhibition: 25.7%

## CN(c1ccccc1C(=O)Nc1cc(Cl)ccc1Oc1ccccc1)S(=O)(=O)c1ccccc1
[1]
  inhibition: 5.06%
[2]
  inhibition: 4.53%
[3]
  inhibition: 3.66%

## CCOC(=O)CNC(=O)N(CCN(Cc1ccccc1)C(=O)NCC(=O)OCC)Cc1ccccc1
[1]
  inhibition: 0.94%
[2]
  inhibition: 2.07%
[3]
  inhibition: 1.35%

## COc1ccc(F)cc1-c1ccc(C(=O)N2CCCN(c3ccc(C#N)cn3)CC2)cc1
[1]
  inhibition: 0.86%
[2]
  inhibition: 0.21%
[3]
  inhibition: -5.82%

## CC(C)NCC(O)Cn1c2ccc(Br)cc2c2cc(Br)ccc21 (stereo unspecified)
[1]
  inhibition: 0.74%
[2]
  inhibition: 0.92%
[3]
  inhibition: 0.36%

## CC(=O)Nc1nc(C(=O)Nc2ccc(-c3ccc(-c4nc5cccc(C)c5[nH]4)cc3)cc2)cs1
[1]
  inhibition: 10.7%
[2]
  inhibition: 9.18%
[3]
  inhibition: 6.38%

## Cc1ccc(CNC(=N)NC(=O)c2nc(Cl)c(NCc3ccc(Cl)cc3)nc2N)c(C)c1
[1]
  inhibition: -0.6%
[2]
  inhibition: 0.67%
[3]
  inhibition: 1.11%
